Screens deposited in PubChem by National Center for Advancing Translational Sciences (NCATS).
HCV inh: inhibitors of hepatitis C virus infection. Potency, µM (series often up to 41.8 µM), for the others: at the top dose activity change, negative = inhibition, hits mostly inhibitors. Huh7.5.1 HCVcc-Cre infection, luciferase reporter, 44 h. actives 3.4% (n = 340,000); active means well fitted inhibition curve with a large enough effect; inconclusive means small, poorly fitted or top-dose-only effect, or another doubt; inactive means no such curve, though single readings can be large or run the other way
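HCVcc-Cre virus at an moi near 0.5 was added right after compound to cells cultured 4 h from seeding (1,000 cells/well). Luciferase activity was determined 44 h later, 15 min after substrate addition at RT.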
Lassa entry inh: Lassa virus entry inhibition; Potency, µM (doses to about 37.9 µM), inactives show at the highest dose activity change, negative = inhibition, hits mostly inhibitors; AID 540256; Lassa virus pseudotype entry inhibition, cell reporter; actives 1.2% (n = 300,000); calls by dose curve; tested in HEK293 cells; further: nearly all actives have a fitted effect of over 50% in size
Vaccinia mCherry: inhibitors of vaccinia virus infection (mCherry reporter signal) | Vaccinia virus mCherry reporter infection, fluorescence | Potency, µM (doses to about 36.5 µM), for the others: at the highest dose activity change, negative = inhibition, usual class: inhibitors | actives 0.63% (n = 310,000) | AID 720579; calls by dose curve; tested in A549 cells; further: nearly all actives have a fitted effect of over 35% in size
Vaccinia Venus: vaccinia inhibition (Venus reporter). Vaccinia virus Venus reporter expression, fluorescence. Potency, µM (doses to about 36.5 µM), for inactives: at the highest dose activity change, negative = inhibition, usual class: inhibitors. actives 0.46% (n = 330,000). AID 720580; calls by dose curve; tested in A549 cells; further: nearly all actives have a fitted effect of over 30% in size
Marburg entry inh: inhibitors of Marburg virus binding or cell entry; Marburg virus pseudotyped entry inhibition, cell reporter; Potency, µM (doses to about 37.8 µM), without a hit: at the highest dose activity change, negative = inhibition, actives largely listed as inhibitors; actives 1.8% (n = 300,000); calls by dose curve; tested in HEK293 cells
* = called active by the depositor; i = inactive; ? = inconclusive; . = no result shown; ! = not active in a repeat; [ ] = dose if it differs, or a comment. Sampled rows, rich in hits. Any-hit rate of the full collection: about 4.6%. On the % scale 0 is the no-effect control and ±100 the full control effect; potency means the concentration at half of the fitted maximal effect.

SMILES | HCV inh | Lassa entry inh | Vaccinia mCherry | Vaccinia Venus | Marburg entry inh
CCC[C@H](CN[C@@H](CNC)[C@H](C)O)NCCc1ccc(OC)cc1 | -15% | . | i | -16% | .
CCOC(=O)c1c(-c2cccs2)csc1NC(=O)CN1CC(C)OC(C)C1 (centres undefined) | ? | ? | -20% | -25% | 11µM*
N#C/C(=C/c1ccco1)C(N)=S | 8% | -16%[46.1 µM] | i | -17% | ?
O=C1c2cccc3cc([N+](=O)[O-])cc(c23)C(=O)N1CCN1CCCC1 | 1.1µM* | ? | 0.32µM* | ? | 4µM*
COc1cccc(C(=O)Nc2sc3c(c2C(=O)O)CCCC3)c1 | 13µM* | 10µM* | ? | ? | 11µM*
COc1ccc(OC)c(C(=O)N2CCOc3ccc(C(C)(O)CN(C)C)cc3C2)c1 (centres undefined) | . | . | -11% | -6% | .
COc1cc(OC)c2c(-c3ccccc3)cc(=O)oc2c1C(CCN1CCCCC1)c1ccc(N(C)C)cc1 (centres undefined) | -9% | . | ? | ? | .
C#CCN1C(=O)[C@]2(O[C@H](COc3ccccc3)CC3=CCCC32)c2c(Br)cccc21 (some centres undefined) | . | . | . | . | 8%[14.2 µM]
CCn1cc(C(=O)NC(C)C23CC4CC(CC(C4)C2)C3)cn1 (centres undefined) | -3% | -3% | -17% | -15% | ?
COc1ccc(OC)c(Nc2cc(C)nc3ccccc23)c1 | ? | -24% | . | . | ?
COc1ccc(OCC2CN(Cc3ccccc3)S(=O)(=O)CCO2)cc1 (centres undefined) | . | -1%[46.1 µM] | . | . | .
CCOC(=O)C1CCCN(CC(=O)N2CCCc3c2c(=O)oc2ccc(OCc4ccccc4)cc32)C1 (centres undefined) | . | 15%[46.1 µM] | -12% | 10% | 0%[46.1 µM]
O=C1c2ccccc2-c2onc3ccc(NCCCn4ccnc4)c1c23 | 13µM* | -21% | -1% | 21% | ?
N#CC(C#N)=C1C=CC=CN1/C(=C\c1ccco1)C(=O)c1ccccc1 | ? | ? | ? | ? | 25µM*
COc1cc2c(cc1NC(=O)CN(C)Cc1nc3ccccc3c(=O)[nH]1)oc1ccccc12 | ? | ? | . | . | 23µM*
O=c1[nH]cnc2c1c(-c1ccccc1)cn2-c1cccc(Cl)c1 | 9% | . | . | . | .
COc1cc(NC(=O)Nc2ccccc2OC)c(OC)cc1NC(=O)CN1CCCCC1 | 2.2µM* | -10% | . | -26% | ?
O=C(c1cc(S(=O)(=O)N2CCOCC2)c(Cl)cc1Cl)N1CCCC1 | 7% | 15% | -17% | -10% | 1%
O=C(Nc1ccc(F)cc1)c1nc(S(=O)(=O)Cc2ccccc2)ncc1Cl | 8.9µM* | . | . | . | .
Nc1c(C(=O)c2ccccc2)sc(Nc2ccccc2)c1S(=O)(=O)c1ccccc1 | 14µM* | ? | . | . | ?
O=C(c1ccc(Br)cc1)N1CCC(c2nc3ccccc3s2)CC1 | . | 23%[46.1 µM] | -21% | -7% | -22%[46.1 µM]
O=c1[nH]c2ccccc2n1C1CCN(CCCC(c2ccc(F)cc2)c2ccc(F)cc2)CC1 | 2µM*! | 10µM*! | -14% | ? | 12µM*!
O=C(NC1CCN(Cc2ccccc2)CC1)c1ccccc1OCc1ccccc1 | 25µM* | . | . | . | .
COc1ccccc1C(=O)Nc1ccc(C(=O)OCc2cc(=O)n3c4c(sc3n2)CCCC4)cc1 | . | -1%[46.1 µM] | -23% | -16% | .
CCOC(=O)c1ccc(N2CCOCC2)c(NC(=O)c2c(-c3ccccc3)noc2C)c1 | ? | ? | -9% | -29% | 1.8µM*
SMILES | HCV inh | Lassa entry inh | Vaccinia mCherry | Vaccinia Venus | Marburg entry inh
Clc1ccccc1N1CCN(Cc2c[nH]c3ccccc23)CC1 | -15% | -20% | -15% | -24% | ?
COc1ccccc1CN1CCCC(C(=O)c2ccccc2SC)C1 (centres undefined) | -45% | ? | -13% | -20% | 10µM*
CCOC(=O)c1ccc(NS(=O)(=O)c2c(C)n[nH]c2C)cc1 | -10% | . | . | . | .
COc1cc(/C=C(/C(=O)c2cccs2)c2nc3ccccc3[nH]2)cc(OC)c1O | 10µM* | ? | . | . | -85%
COc1ccc(OC2CCN(S(=O)(=O)c3ccc(C(C)=O)cc3)CC2)cc1 | 13µM* | . | . | . | .
Cc1ccc(OCCSc2nc3ccc(NC(=O)c4ccc5c(c4)OCO5)cc3s2)cc1 | . | -27%[46.1 µM] | ? | 11µM* | -2%[46.1 µM]
COc1ccc(C(=O)C(CN2CCOCC2)c2ccccc2)cc1F (centres undefined) | ? | ? | 10µM* | 13µM* | 8.9µM*
CCOc1ccc(-c2nn(CC(=O)NC3CCCCC3)c3c2cnc2ccc(C)cc23)cc1 | . | -11%[46.1 µM] | 1% | 12% | .
O=C(NCc1ccncc1)c1cn(-c2ccccc2)nc1-c1cccnc1 | 1% | . | i | -15% | .
CC(C)(C)OC(=O)N1CCC[C@H]1c1nnc(SCc2ccccc2)o1 | 26% | ? | ? | -18% | -6%[14.2 µM]
c1ccc(N2CCN(c3ncnc4scc(-c5cccs5)c34)CC2)cc1 | 11µM* | -27% | . | . | -15%
Cc1cccc(C(=O)NCC2Cc3cc(F)cc(-c4cnccn4)c3O2)n1 (centres undefined) | . | . | -7% | 1% | .
CCOC(=O)C[n+]1cccc(Br)c1 | . | . | -1% | -7% | .
COc1ccc(-n2c(-c3ccccc3)c[n+]3c2CCC3)cc1 | 10µM* | ? | -1% | -27% | ?
Cc1ccc(S(=O)(=O)NCCSc2nnnn2-c2cc(C)ccc2C)cc1 | ? | 8.9µM* | -21% | ? | ?
CCN(C(=O)COC(=O)CNC(=O)c1ccccc1C)C1=CCCCC1 | 1% | . | . | . | .
O=C(c1cn[nH]c1)N1CCc2c([nH]c3ccccc23)C1c1c(F)cccc1Cl (centres undefined) | 4% | ? | 10µM* | -15% | ?
CC(=O)Nc1nc(C)c(-c2csc(Nc3ccccn3)n2)s1 | 10µM* | -26% | ? | ? | ?
COC(=O)CC=C[C@@H](C)[C@@H](C=NOC[C@@H](C)[C@H](OCc1ccccc1)C(C)C)NS(=O)(=O)c1ccc(C)cc1 | . | -4%[14.3 µM] | . | . | -14%[14.2 µM]
C(=N\Nc1nc2ccccc2s1)/c1ccccn1 | 1.8µM* | 0.89µM* | 13µM* | ? | ?
CCc1nnc(NC(=O)CSc2nc3cccnc3n2C2CCCCC2)s1 | 7% | 5.6µM* | -20% | -10% | 2.5µM*
OCC1OC(n2cnc3c(=S)nc[nH]c32)CC1O (centres undefined) | 11% | -3%[46.1 µM] | i | -12% | -16%
COc1ccc(Cl)cc1NC(=O)CCn1cnc2ccccc2c1=O | 11µM* | -7% | . | -25% | -1%
Cc1ccnc(NC(=O)Nc2cccc(F)c2)c1 | -9% | 6.5µM* | . | . | ?
Cc1cccc(-c2cc3nc4c(c(NCc5ccco5)n3n2)CCCC4)c1 | 7.1µM* | ? | -16% | -20% | ?
CCOc1cccc2sc(NC(=O)c3ccc(S(=O)(=O)N4CCCCC4C)cc3)nc12 (centres undefined) | . | ? | -23% | -20% | .
Cc1ccc(NC(=O)C2CCN(S(=O)(=O)c3ccc4c(c3)NC(=O)C(C)S4)CC2)c(Cl)c1 (centres undefined) | 11µM* | . | . | . | .
Cc1ccc(C)c(N2CCN(S(=O)(=O)c3cn(C)c(C)n3)CC2)c1 | . | 7%[46.1 µM] | -14% | -4% | .
c1cc2c3c(cccc3c1)NC1(CCC3(CC1)Nc1cccc4cccc(c14)N3)N2 | ? | . | ? | 10µM* | .
